The campaign covered roughly 340,000 compounds. About 2,100 (0.62%) were called active.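 The calls were made as follows: active = first-screen hits whose inhibition reached a set limit at any dose in the follow-up dose series; inconclusive = inhibition above the set first-screen limit but never retested; inactive = the rest.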 The list is a sample of the results. Potency and affinity values are given separately.
Molecular target: Rac GTPase-activating protein 1 (Homo sapiens) (UniProt Q9H0H5)
Assay: MgcRacGAP GTPase-activating activity inhibitors, confirmation, biochemical, ADP Hunter fluorescence, primary and confirmatory (AID 624330);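 also: fluorescence reports GDP produced by GAP-driven GTP hydrolysis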
Conditions: MgcRacGAP-stimulated Rac1 GTP hydrolysis, at 30 µM, active compounds read high, GST-tagged Rac1 F28L mutant substrate

Rac GTPase-activating protein 1 (Homo sapiens), sequence (Q9H0H5 whole entry, looked up): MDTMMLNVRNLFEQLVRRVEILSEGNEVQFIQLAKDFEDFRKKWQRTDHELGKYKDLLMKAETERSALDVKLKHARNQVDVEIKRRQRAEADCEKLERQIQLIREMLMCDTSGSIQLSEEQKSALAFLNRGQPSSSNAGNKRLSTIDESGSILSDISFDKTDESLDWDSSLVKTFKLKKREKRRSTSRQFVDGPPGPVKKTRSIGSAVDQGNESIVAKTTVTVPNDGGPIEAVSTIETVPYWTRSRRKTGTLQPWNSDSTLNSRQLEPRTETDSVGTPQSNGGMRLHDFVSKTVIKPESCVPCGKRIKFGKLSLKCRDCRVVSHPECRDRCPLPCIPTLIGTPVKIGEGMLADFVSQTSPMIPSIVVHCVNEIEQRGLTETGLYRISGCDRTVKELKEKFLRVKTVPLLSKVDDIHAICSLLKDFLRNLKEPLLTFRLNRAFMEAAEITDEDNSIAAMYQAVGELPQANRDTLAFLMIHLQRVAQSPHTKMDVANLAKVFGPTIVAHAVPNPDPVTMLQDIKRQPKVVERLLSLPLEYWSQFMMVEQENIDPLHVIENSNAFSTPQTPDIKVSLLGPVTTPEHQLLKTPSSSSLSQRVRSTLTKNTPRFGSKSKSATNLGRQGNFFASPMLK

inhibition, inactive:
CC(C)(C)c1ccc(C(=O)NCC(=O)N2CCC3(CC2)NCCc2[nH]cnc23)cc1 11%
O=C(N/N=C/c1ccc(Br)cc1)c1ccccc1-n1cccc1 10.6%
O=C(N/N=C\c1ccc(O)c([N+](=O)[O-])c1)c1ccccc1-n1cccc1 -4.94%
O=C(N/N=C\c1ccccc1)c1ccccc1-n1cccc1 6.39%
O=C(N/N=C/c1ccc[nH]1)c1ccccc1OCc1ccc(F)cc1 9.06%
CCOc1cc(/C=N/NC(=O)c2cc(C)n(-c3ccc(F)cc3)c2C)ccc1O 16.4%
Cc1cccc(/C=N\NC(=O)c2ccccc2-n2cccc2)c1 5.46%
O=C(COc1ccccc1-c1ccccc1)N/N=C/c1ccc2ccccc2c1 6.35%
COc1cc(/C=N/NC(=O)c2ccccc2O)ccc1OCC(=O)Nc1ccccc1 14.4%
CC(=O)c1cccc(S(=O)(=O)NC2CCCCCC2)c1 1.69%
COc1ccc(C(C(=O)NC2CCCCC2)N(Cc2ccco2)C(=O)c2ccccn2)c(OC)c1 (configuration not stated) 10.7%
CCCN(CCC)C(=O)c1ccc2c(c1)S(=O)(=O)c1ccccc1C2=O 6.12%
NC(=S)Nc1ccc(S(=O)(=O)c2ccc(NC(N)=S)cc2)cc1 10.8%
CC1(C)C(=O)OC(c2c3ccccc3cc3ccccc23)C(C)(C)C1=O (configuration not stated) 1.71%
CC(NS(=O)(=O)c1cccc(S(=O)(=O)c2ccccc2)c1)C(=O)O (configuration not stated) -5.11%
CCOC(=O)N1CCN(C(=O)c2cccc(S(=O)(=O)Nc3ccc(F)cc3)c2)CC1 4.83%
CCOC(=O)C1CCN(c2c(N3CCCC(C(=O)OCC)C3)c(=O)c2=O)CC1 (configuration not stated) 4.65%
CN(C)CCNC(=O)c1onc(CSc2nc3ccccc3[nH]2)c1C(=O)NCCN(C)C 17.3%
Brc1ccc(-c2ccc(/C=N/Nc3nc4ccccc4[nH]3)o2)cc1 3.17%
COCCNC(=O)/C(C#N)=C/c1ccc(C(=O)O)cc1 0.25%
COc1cccc(C(=O)N2CCn3c2nc2ccccc23)c1 8.54%
O=C(Nc1nnc(C2CCCCC2)s1)C1CC(=O)N(c2ccc(F)cc2)C1 (configuration not stated) 3.31%
COc1ccc(NC(=O)CSc2ccc3ccccc3c2)cc1S(=O)(=O)N1CCCCC1 8.21%
COc1ccc(/C=N/Nc2cc(C)nc3ccccc23)cc1 14.7%
Cc1ccc2nc(C)cc(N/N=C/c3cccc(O)c3)c2c1 14.1%
COc1cccc2c(N/N=C/c3ccccc3)cc(C)nc12 11%
COc1cccc2c(N/N=C/c3ccc(O)c(O)c3)cc(C)nc12 27.1%
